Compound activity from PubChem BioAssay.
In the library only some 7.9% were active in any assay of this set; here they are far more common.
SW480 rerep – DNA re-replication induction in SW480 cells. AID 624297. actives 1.8% (n = 340,000). SW480 DNA re-replication, Hoechst DNA content imaging, 48 h. Potency, µM (doses to about 46.1 µM), without a hit: at the highest dose re-replication activation, most hits filed as activators; also: % of control where 0% means no effect; nearly all actives have a fitted effect of over 55% in size
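DNA re-replication was detected as more nuclei of elevated Hoechst intensity after 48 hr exposure to compound (23 nL pinned per well of 250 cells).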
HT1080 IDH1KD tx – HT-1080 IDH1 knockdown cell toxicity (counter line); AID 686971; Potency, µM (doses to about 46.1 µM), inactives show at the top dose activity, negative = toxicity, usual class: cytotoxic; HT-1080 IDH1 knockdown viability, ATP luminescence, 48 h; actives 2% (n = 360,000);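 also: 0% = DMSO wells and -100% = cell-free medium wells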
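Using the IDH1-knockdown HT-1080 line run in the same batch and compound series as the NT line, viability after 48 h at 37 °C was determined by CellTiter-Glo luminescence and expressed as % activity.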
MCF10A rerep – DNA re-replication induction in MCF 10a cells; Potency, µM (highest dose often 46.1 µM), without a hit: top-dose activity, positive = re-replication, hits mostly activators; AID 624296; actives 2.9% (n = 350,000); MCF 10A DNA re-replication, Hoechst nuclear intensity, 48 h; also: % of control where 0% means no effect; nearly all actives have a fitted effect of over 50% in size
HT1080-NT tox – kills 2HG-producing HT-1080-NT fibrosarcoma cells; HT-1080-NT fibrosarcoma viability, CellTiter-Glo ATP luminescence, 48 h; Potency, µM (top dose mostly 46.1 µM), for inactives: top-dose activity, negative = less viability, actives largely listed as cytotoxic; actives 1.6% (n = 360,000);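 also: NT is the 2HG producing partner of a matched IDH1 knockdown line; 0% = DMSO-treated cells and -100% = media-only wells without cells; nearly all actives have a fitted effect of over 55% in size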
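Compounds were tested in concentration-response format on HT-1080-NT cells for 48 hours at 37 degrees C. Cell viability came from CellTiter-Glo luminescence; curves were classified by r2, response magnitude and activity.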
KB-3-1 tox – KB-3-1 parental cell cytotoxicity; KB-3-1 viability, CellTiter-Glo ATP luminescence, 72 h; Potency, µM (series often up to 46.1 µM), usual class: cytotoxic; actives 1.4% (n = 400,000); AID 1347075; also: % is scaled to controls: 0 for no effect and ±100 for the full control effect; nearly all actives have a fitted effect of over 60% in size
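Using CellTiter-Glo luminescence, growth of non-resistant KB-3-1 adenocarcinoma cells is assessed 72 h after pin-tool compound addition at 37 °C. Normalized responses across the concentration series yield fitted curves.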
KB-V1 cytotox – KB-V1 MDR subline cytotoxicity | KB-V1 MDR cells viability, CellTiter-Glo, 72 h | Potency, µM (highest dose often 46.1 µM), usual class: cytotoxic | actives 3.4% (n = 400,000) | AID 1347076; also: % is scaled to controls: 0 for no effect and ±100 for the full control effect; nearly all actives have a fitted effect of over 60% in size
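Potencies derive from concentration-effect curves fitted to normalized luminescence (CellTiter-Glo) of KB-V1 cells treated for 72 h at 37 degrees C in phenol-red-free DMEM containing 10% FBS.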
Numbers without * were called inactive; i = inactive; ? = inconclusive; / = not tested or not shown; [ ] = dose if it differs, or a comment. Calls follow the shape of the dose curve; as a rule, active = well fitted curve in the direction sought with a large enough effect; inconclusive = small, poorly fitted or top-dose-only effect, or another doubt; inactive = no such curve, though single readings can be large; an effect the other way counts as inactive or inconclusive. Potency is read from the fitted curve at half-maximal effect.

SMILES	SW480 rerep	HT1080 IDH1KD tx	MCF10A rerep	HT1080-NT tox	KB-3-1 tox	KB-V1 cytotox
Cn1cccc1/C=C1\Cc2ccccc2C1=O	4.7%	14.8%	8.0%	6.5%	i	i
COc1ccc(NS(=O)(=O)c2ccc(NS(=O)(=O)c3cccc(C(=O)O)c3)cc2)cc1	-5.7%	22.7%	0.6%	7.6%	i	i
Cc1ccc(-c2nc3ccccc3s2)cc1S(=O)(=O)N1CCOCC1	-10.5%	17.8µM*	?	-40.0%	i	i
CSc1cc(-c2ccc(Cl)cc2)c(C(=O)NC(C)C)s1	?	10.0%	?	18.4%	i	i
O=C(NC(Nc1ncc(S(=O)(=O)c2ccc([N+](=O)[O-])cc2)s1)(C(F)(F)F)C(F)(F)F)c1ccc(Cl)cc1	?	?	9.2µM*	3.26µM*	20.6µM*	?
COc1cccc(/C=N/NC(=O)CCCC(=O)Nc2ccc(Br)cc2)c1	-4.9%	-13.5%	4.0%	-8.5%	i	14.6µM*
C=C[C@H](CC(C)C)N(Cc1ccccc1)S(=O)(=O)N(Cc1ccccc1)[C@@H](C=C)CC(C)C	-2.9%[9.22 µM]	14.4%	9.2µM*	1.1%	i	i
COc1cc(/C=C/C(=O)c2ccc3c(c2)OCCO3)cc(OC)c1OC	?	?	?	-10.7%	?	i
Cc1cc(Cl)n2nc(C)c(-c3ccc(Cl)cc3)c2n1	?	18.4µM*	16.4µM*	?	i	i
Cc1noc(C)c1C(=O)N1CCN(c2ccccc2O)CC1	-4.7%	14.3%	-2.8%	5.9%	i	i
CCOc1cc(/C=C/C(=O)Nc2ccc(C(=O)NCCN(CC)CC)cc2)ccc1OCC(C)C	-84.3%	?	?	?	18.4µM*	i
CNC(=O)c1cc(Nc2nnc(-c3ccc(O)cc3)c3ccccc23)ccc1OC	-1.8%	-19.3%	6.2%	-25.1%	i	i
CCCc1nnc(NC(=O)c2cc3ccccc3oc2=O)s1	?	-0.8%	-7.6%	2.1%	i	i
Cc1ccc(Cn2c(=O)n(Cc3ccc(C(=O)NC4CCN(Cc5ccccc5)CC4)cc3)c(=O)c3ccccc32)cc1	/	/	/	/	i	i
O=C(CCCN1C(=O)/C(=C/c2cccc(Br)c2)SC1=S)Nc1cccnc1	18.4µM*	?	18.4µM*	?	?	i
Cc1ccc(NC2=CC(=O)CC(c3ccccc3)C2)cc1 (stereo not given)	20.6µM*	2.91µM*	8.2µM*	2.91µM*	?	?
N#CCC(=O)Nc1ncc(Cc2ccccc2Cl)s1	?	-29.6%	14.6µM*	-6.8%	i	i
O=[N+]([O-])c1ccc(-c2nc(Nc3ccc(O)cc3)c3ccccc3n2)cc1	-9.6%	10.4%	24.4%	5.5%	i	i
Cc1ccc(/C=C2\SC(=S)N(C3CCS(=O)(=O)C3)C2=O)cc1 (stereo not given)	0.0052µM*	5.5%	11.5%	-3.0%	i	i
Cc1ccc(C2=NOC(=O)/C2=C\c2ccc(C)o2)cc1	?	-0.7%	16.4µM*	13.2%	i	i
COc1ccc(NC(=O)C(=O)NCC2CCCN2S(=O)(=O)c2cccs2)cc1 (stereo not given)	2.59µM*	?	6.51µM*	?	?	?
Cc1cc2nc(-c3cc(N4CCOCC4)ccc3[N+](=O)[O-])ccn2n1	-1.9%	16.0%	-4.7%	16.9%	i	i
Cc1cc(-c2nc3ccccc3s2)ccc1N	?	-25.8%	20.6µM*	-17.3%	?	18.4µM*
CC(=O)NC1C(=O)N(Cc2ccccc2)c2ccc(Br)cc21 (stereo not given)	-1.9%	-0.2%	22.6%	-3.5%	i	?
Cc1ccc(S(=O)(=O)N2C[C@@H]3[C@H]4CC[C@H](C4)[C@@H]3[C@@H](C)[C@H]2c2ccco2)cc1	?	-19.4%	28.2%	-11.1%	i	i
SMILES	SW480 rerep	HT1080 IDH1KD tx	MCF10A rerep	HT1080-NT tox	KB-3-1 tox	KB-V1 cytotox
Clc1ccc(-n2nnnc2SCc2c(-c3ccccc3)nc3sccn23)cc1	-0.8%	?	13.0%	?	i	?
CC(CN1CCCC1)OC(=O)C(c1ccccc1)c1ccccc1 (stereo not given)	?	18.3%	0.581µM*	10.0%	i	i
Cc1cc2cc(C#N)c(N3CCN(S(C)(=O)=O)CC3)nc2cc1C	-1.9%	-3.1%	-52.9%	2.1%	i	18.4µM*
CCOC(=O)C1(Cc2cccc(OC)c2)CCN(Cc2cccc(OC)c2OC)CC1	?	?	?	?	i	?
O=c1ccn(Cc2ccccc2)c(=O)n1Cc1ccccc1	-9.0%	0.5%	20.6µM*	-3.3%	i	i
COc1ccc(CCC(=O)Nc2nc3ccccc3[nH]2)cc1OC	-3.3%	0.2%	0.7%	-1.0%	i	i
COc1ccccc1NC(=O)c1nc(S(=O)(=O)Cc2ccccc2)ncc1Cl	?	3.66µM*	?	11.6µM*	7.31µM*	?
CC1CC(C)CN(C(=O)C2CCN(C(=O)Nc3ccccc3)CC2)C1 (stereo not given)	6.2%	-5.8%	4.5%	-11.5%	i	20.6µM*
O=C(c1cccnc1)N1CCN(S(=O)(=O)c2ccc3ccccc3c2)CC1	-8.1%	-0.1%	0.0%	-1.3%	16.4µM*	18.4µM*
CCc1nn(CC(=O)N2CCN(Cc3ccc4c(c3)OCO4)CC2)c(=O)c2cc3occc3n12	15.8%	-20.3%	0.1%	-2.4%	i	18.4µM*
COc1ccc2c(c1)C(=O)CC(c1ccc3c(c1)OCCO3)O2 (stereo not given)	0.2%	-17.5%	-6.8%	-20.9%	i	i
Cn1c(SCc2ccccc2)nnc1C1CCCNC1 (stereo not given)	1.2%	6.8%	-0.3%	13.2%	i	i
